Assay outcomes from PubChem BioAssay.
Vaccinia Venus – vaccinia inhibition (Venus reporter); Vaccinia virus Venus reporter expression, fluorescence; Potency, µM (titrated, usually from 36.5 µM), for the others: at the top dose activity change, negative = inhibition, usual class: inhibitors; 330,000 compounds, 0.46% hits; AID 720580; calls by dose curve; tested in A549 cells; also: potency is read from the fitted curve at half-maximal effect; nearly all actives have a fitted effect of over 30% in size
HCV inh – HCV inhibition; Potency, µM (top dose mostly 41.8 µM), without a hit: at the highest dose activity change, negative = inhibition, most hits filed as inhibitors; Huh7.5.1 HCVcc-Cre infection, luciferase reporter, 44 h; AID 651820; 340,000 compounds, 3.4% hits; active = well fitted inhibition curve with a large enough effect; inconclusive = small, poorly fitted or top-dose-only effect, or another doubt; inactive = no such curve, though single readings can be large or run the other way; also: potency is read from the fitted curve at half-maximal effect
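HCVcc-Cre virus at an moi near 0.5 was added right after compound to cells cultured 4 h from seeding (1,000 cells/well). Luciferase activity was determined 44 h later, 15 min after substrate addition at RT.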
FMDV inh – blocks foot and mouth disease virus. Potency, µM (top dose mostly 57.9 µM), for the others: at the top dose activity change, negative = inhibition, hits mostly inhibitors. FMDV antiviral cell-based qHTS. 410,000 compounds, 1.2% hits; calls by dose curve; tested in HEK293T cells; also: read-out not given here; potency is read from the fitted curve at half-maximal effect; nearly all actives have a fitted effect of over 45% in size
Vaccinia mCherry – vaccinia inhibition (mCherry reporter); Vaccinia virus mCherry reporter infection, fluorescence; Potency, µM (highest dose often 36.5 µM), for the others: at the highest dose activity change, negative = inhibition, actives largely listed as inhibitors; 310,000 compounds, 0.63% hits; calls by dose curve; tested in A549 cells; also: potency is read from the fitted curve at half-maximal effect; nearly all actives have a fitted effect of over 35% in size
HCMV antiviral – blocks human cytomegalovirus replication. 410,000 compounds, 4.5% hits. HFF cells, HCMV-luciferase reporter, 72 h; active compounds read low. AID 1259415. activity change, negative = inhibition, % at 57.5 µM; in the data active = activity change below about -60%; inconclusive = no clear call, values can overlap the other calls; inactive = above about -39%
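Two compound doses tested in HFFs infected with HCMV-luciferase, MOI 1 PFU/cell, 72 h at 37C. Lysate luminescence read with OneGlo; data normalized against buffer-only and 10uM Salinomycin inhibitor controls.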
An asterisk follows results filed as active; i = inactive; ? = inconclusive; · = no result given; + = active, no number; ! = not confirmed by another sample. Compounds with a hit are over-represented: about 7.3% of the library has one in this group of screens. % is scaled to controls: 0 for no effect and ±100 for the full control effect.

SMILES | Vaccinia Venus | HCV inh | FMDV inh | Vaccinia mCherry | HCMV antiviral
COc1ccc(CNC(=S)N/N=C(/C)c2ccccc2)cc1 | -17.1% | 0.6% | 20.8% | -8.9% | -1.8
COC(=O)[C@@]1(Cc2ccc(F)cc2)[C@H]2c3cc(C(=O)N4CCCC4)n(CCCNc4ncc(C(F)(F)F)cc4Cl)c3C[C@H]2CN1C(=O)c1ccccc1 | ? | -10.1% | ? | -22.5% | ·
CCN(CC)C(=O)[C@H]1C[C@H](CC(=O)NCc2cccc(C(F)(F)F)c2)C(=O)N2CCc3c([nH]c4ccc(Cl)cc34)[C@]12C | ? | ? | ? | ? | -6.8
CCN1CCN(Cc2ccc(NC(=O)c3cc(NC(=O)N4CCNC4=O)cc(OC)c3)cc2C(F)(F)F)CC1 | ? | ? | ? | i | -68.2*!
Cc1ccc(NC(=O)c2cc(C)nc3ccccc23)cc1 | · | -29.9% | -1.1% | · | 14.7
O=C(Nc1ccc(N2CCOCC2)cc1)c1ccc(Cl)c(S(=O)(=O)N2CCCC2)c1 | · | 6.31µM* | ? | · | ?
Cc1cccc(-n2c(/C=C/c3ccc([N+](=O)[O-])o3)nc3ccccc3c2=O)c1 | -10.0% | 10µM* | ? | -7.0% | -103.7*
COc1ccc(-c2csc3ncnc(N4CCN(c5ccccc5O)CC4)c23)cc1 | -25.4% | ? | ? | -26.9% | ·
COc1cccc(CNC(=O)C2CCN(C(=O)c3sccc3-n3cccc3)CC2)c1 | -4.4% | · | -7.6% | -11.1% | -20.9
C=C(C)CN(CC)C(=O)CN1C(=O)NC(C)(c2ccc3ccccc3c2)C1=O (centres undefined) | -12.9% | -25.0% | -11.0% | i | 36.2
CCOc1ccc(C2c3[nH]c4ccccc4c3CCN2C(=O)CCC2CCCC2)cc1 (centres undefined) | 1.8% | · | -5.7% | -15.1% | -80.5*
Cc1ccc(NC(=O)c2ccc(NCCCN3CCOCC3)c([N+](=O)[O-])c2)cc1Cl | ? | 11.2µM* | 31.6µM* | ? | ?
C=C(C)CSc1nc2sc3c(c2c(=O)n1Cc1ccccc1)CC(C)(CC)OC3 (centres undefined) | -4.7% | · | -14.4% | -8.9% | -1.3
CCOc1ccc(/C=N/n2c(C3CCCCC3)n[nH]c2=S)cc1 | · | 11.2µM* | -15.4% | · | -81.2*
O=C(NCc1cccc(Cl)c1)C1CCCN(c2nn3cc(-c4ccc(F)cc4)nc3s2)C1 (centres undefined) | -26.1% | · | 11.2µM* | -23.2% | +
Cc1cccc(OCCNc2cc(N3CCOCC3)ccc2[N+](=O)[O-])c1 | ? | 10µM* | 29.7% | ? | 1.7
Cc1cccn2c(=O)c3cc(S(=O)(=O)c4ccc(F)cc4)c(=N)n(Cc4ccco4)c3nc12 | -6.4% | 2.82µM* | 5.7% | -14.2% | -13.0
CCOC(=O)c1cc(CC)sc1/N=C/C1C(=O)CCCC1=O | -10.0% | -1.5% | -4.0% | -8.3% | -22.1
CCOP(=O)(c1ccc(N(C)C)cc1)C(O)c1ccccc1 (centres undefined) | · | -23.7% | -12.2% | · | -82.9*
O=C(NCc1ccccc1F)C1CCN(Cc2cc3ccccc3n2Cc2cccc(Cl)c2)CC1 | 1.2% | · | -17.5% | -12.2% | 2.4
CC1=NOC(=O)/C1=C/c1ccc(O)c(Cl)c1 | -4.3% | 16.3% | 17.8µM* | -0.5% | ?
COc1ccc(-c2nc(CNS(=O)(=O)c3ccc(F)cc3)cs2)cc1 | -17.8% | · | ? | -21.5% | -72.9*
O=C(NNc1ncccc1Cl)c1c(Cl)cccc1Cl | -7.5% | 16.2% | -3.9% | i | -67.2*
COc1ccc(CNc2ccccc2C(=O)NCc2ccccc2)cc1COc1ccc(NC(C)=O)cc1 | -18.2% | · | · | -18.1% | ·
COc1ccc(-c2csc3ncnc(N4CCN(Cc5ccccc5)CC4)c23)cc1 | -16.4% | 2.9% | 22.4µM* | -14.1% | -88.7*
SMILES | Vaccinia Venus | HCV inh | FMDV inh | Vaccinia mCherry | HCMV antiviral
Cc1c(C(=O)Nc2ccncc2)sc2nc(-c3ccccc3)cn12 | ? | 3.55µM* | 20µM* | -4.0% | -36.3
O=C(NNC(=O)c1cccc2ccccc12)c1ccccc1O | · | ? | 0.0% | · | ·
Cc1ccc(NS(=O)(=O)c2cc(C(=O)N(C)C3CCN(C)CC3)ccc2Cl)cc1Cl | · | 2.3% | 38.4% | · | -17.8
Cc1sc(NC(=O)Cn2c(=O)oc3ccccc32)nc1-c1ccc(Cl)cc1 | -12.7% | ? | -8.2% | i | -60.5*
O=C(CSC(=S)N1CCCC1)N(Cc1nnc(-c2ccccc2Cl)o1)C1CC1 | -12.3% | -0.9% | 1.5% | -16.2% | 0.0
CCCN1CCC(N2CCCC(C(=O)O)C2)CC1 (centres undefined) | 5.2% | 3.5% | -30.0% | -3.6% | -60.5*
Cc1ccc(NC(=O)c2ccccc2NS(=O)(=O)c2ccc(Cl)s2)cc1 | ? | 11.2µM* | 34.7% | ? | -98.2*
O=C(c1ccco1)N1N=C(c2ccco2)CC1c1ccc(Cl)cc1Cl (centres undefined) | · | -10.9% | -19.2% | · | -37.0
NC(=O)c1ccsc1NC(=O)COC(=O)/C=C/c1ccccc1[N+](=O)[O-] | -12.1% | -5.1% | 31.6µM* | -13.8% | -8.2
OCCN1CCN(Cc2ccc3c(c2)CN(Cc2cc4ccccc4o2)CCO3)CC1 | 2.1% | · | 4.1% | -12.1% | ·
Cc1ccc(NC(=O)c2c(C)oc3ccc(O)c(CN4CCCCC4)c23)c(C)c1 | -12.1% | · | -22.9% | -17.4% | -19.9
CCCCOC(=O)c1cccc(NC(=O)/C=C/c2ccccc2Cl)c1 | -22.2% | · | ? | -20.7% | -95.3*
CCC(=O)N1CCN(c2ccc(NC(=O)c3ccco3)cc2Cl)CC1 | -1.6% | -3.6% | 19.7% | -7.8% | 99.5
CCOC(=O)c1c(S(=O)(=O)N2CCCC(C(=O)N3CCN(c4ccc(F)cc4)CC3)C2)c(C)n(C)c1C (centres undefined) | -9.7% | · | 14.7% | -17.9% | 5.0
C=CCOc1cccc(C2/C(=C(\O)c3ccc4c(c3)OCCO4)C(=O)C(=O)N2CCN2CCOCC2)c1 (centres undefined) | -1.7% | 15.1% | 4.0% | i | 32.6
Cc1cc(C)nc(SCC(=O)Nc2ccc(N3CCOCC3)c(Cl)c2)n1 | ? | 7.94µM* | ? | · | -31.5
COc1ccc(-c2ccc3oc(-c4ccc(OC)cc4)c(C#CCO)c3c2)cc1 | ? | ? | 8.91µM* | -26.0% | -92.5*
Cc1cc(C(C)(C)C)oc1C(=O)O | · | 2.2% | -6.9% | · | 22.9
Cn1c(=O)c(=O)n(C)c2cc([N+](=O)[O-])c(N3CCOCC3)cc21 | -12.0% | -3.5% | -13.1% | i | -2.3
COc1cc(C#Cc2c(-c3cncn3C)n(C)c3ccc(Br)cc23)cc(OC)c1 | ? | 1.12µM* | ? | -15.0% | -9.0
Nc1ncnc2oc(-c3ccco3)c(-c3ccco3)c12 | -19.5% | 11.2µM* | · | -23.3% | -39.3
Cn1c(CN2CCOCC2)nc2cc(NC(=O)COc3ccc([N+](=O)[O-])cc3)ccc21 | -22.9% | -18.1% | ? | -8.6% | -71.4*
O=C(COc1c(F)c(F)c(C(F)(F)F)c(F)c1F)Nc1ccc(N2CCOCC2)c(Cl)c1 | -17.7% | 0.4% | -21.7% | i | 9.4
Cc1cccc(N2CCN(S(=O)(=O)c3cc(C(=O)Nc4ccc(Oc5ccccc5)cc4)ccc3F)CC2C)c1 (centres undefined) | -29.3% | · | ? | -20.4% | -64.0*
